Most compounds without a hit are left out; they make up all but 1.1% or so of the library.
GalR3 antag = blocks the human galanin receptor 3. O60755. HEK293 GalR3-CNG cAMP membrane potential fluorescence; galR3 body fused to GalR1 C-terminus. inhibition, % at 3 µM. actives 0.44% (n = 360,000);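 active = inhibition above the screen-wide average plus 3 SD, cut at about 13% in these data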;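 note: forskolin and galanin both at EC90 stimulate the cells; cAMP rise reported by CNG channel membrane potential dye signal; 0% = forskolin plus galanin with DMSO and 100% = forskolin alone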
SRC1 inh = human NCOA1 inhibition; HEK293 GAL4-SRC1 luciferase reporter, luminescence; inhibition, % at 3.6 µM; actives 0.12% (n = 360,000);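 active = inhibition above the campaign mean plus 3 SD, with each screening campaign given its own cutoff, cut at about 60% in these data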;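 note: 0% = DMSO treated cells and 100% = gossypol at 36 µM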
NCOA3 inh = human NCOA3 inhibition; inhibition, % at 3.6 µM; actives 0.17% (n = 360,000); Q9Y6Q9; AID 588352; HEK293 GAL4-SRC3 luciferase reporter, luminescence;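 active = inhibition above a per-campaign cutoff, the mean of all compounds plus 3 SD, cut at about 60% in these data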;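 note: 0% = DMSO-treated cells and 100% = gossypol-treated cells at 36 µM; higher means less SRC3-driven luciferase light from the GAL4 reporter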
Target sequence (Q9Y6Q9 whole entry, looked up, the tested form may be a part): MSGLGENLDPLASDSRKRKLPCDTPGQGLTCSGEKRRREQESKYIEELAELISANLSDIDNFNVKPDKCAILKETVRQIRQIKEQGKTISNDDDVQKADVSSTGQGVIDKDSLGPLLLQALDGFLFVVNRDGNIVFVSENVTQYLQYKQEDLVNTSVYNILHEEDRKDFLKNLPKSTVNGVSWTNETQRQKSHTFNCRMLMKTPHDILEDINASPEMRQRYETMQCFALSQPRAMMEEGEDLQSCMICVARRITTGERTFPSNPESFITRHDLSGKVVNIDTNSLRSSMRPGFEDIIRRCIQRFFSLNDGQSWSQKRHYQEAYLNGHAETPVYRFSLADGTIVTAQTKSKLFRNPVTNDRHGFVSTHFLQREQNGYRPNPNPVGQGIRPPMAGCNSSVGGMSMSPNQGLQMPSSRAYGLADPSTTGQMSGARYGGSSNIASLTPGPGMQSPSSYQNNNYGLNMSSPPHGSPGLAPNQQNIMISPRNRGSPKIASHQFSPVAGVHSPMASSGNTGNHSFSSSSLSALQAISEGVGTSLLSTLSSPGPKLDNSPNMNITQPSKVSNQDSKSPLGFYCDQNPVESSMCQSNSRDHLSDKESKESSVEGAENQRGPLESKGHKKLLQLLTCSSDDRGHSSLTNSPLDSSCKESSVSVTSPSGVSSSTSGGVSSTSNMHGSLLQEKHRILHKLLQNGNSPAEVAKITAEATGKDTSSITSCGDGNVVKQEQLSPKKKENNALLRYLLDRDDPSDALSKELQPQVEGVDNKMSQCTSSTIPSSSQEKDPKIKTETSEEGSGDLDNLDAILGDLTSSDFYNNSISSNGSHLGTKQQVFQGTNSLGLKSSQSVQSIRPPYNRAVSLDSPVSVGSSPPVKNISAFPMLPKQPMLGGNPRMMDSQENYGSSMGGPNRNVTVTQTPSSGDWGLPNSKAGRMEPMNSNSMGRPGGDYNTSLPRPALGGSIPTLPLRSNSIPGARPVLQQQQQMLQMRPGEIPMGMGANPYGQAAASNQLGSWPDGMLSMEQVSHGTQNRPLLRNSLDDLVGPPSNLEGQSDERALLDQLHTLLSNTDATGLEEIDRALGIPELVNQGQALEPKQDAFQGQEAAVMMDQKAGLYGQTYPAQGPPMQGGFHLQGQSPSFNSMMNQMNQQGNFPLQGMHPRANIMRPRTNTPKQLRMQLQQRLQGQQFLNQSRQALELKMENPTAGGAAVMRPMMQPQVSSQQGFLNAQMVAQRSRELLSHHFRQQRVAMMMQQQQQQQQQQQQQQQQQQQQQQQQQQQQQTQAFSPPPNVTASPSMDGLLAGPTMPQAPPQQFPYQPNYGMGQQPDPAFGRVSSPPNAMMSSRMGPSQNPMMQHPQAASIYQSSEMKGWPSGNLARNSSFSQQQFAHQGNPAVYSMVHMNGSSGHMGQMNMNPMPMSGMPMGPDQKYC
SRC2 inh = inhibits human steroid receptor coactivator 2; actives 0.17% (n = 370,000); inhibition, % at 9 µM; HEK293 GAL4-SRC2 luciferase reporter, luminescence; Q15596;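 active = inhibition above the mean inhibition of all tested compounds plus 3 SD, set per campaign, cut at about 52% in these data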;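 note: 0% = DMSO treated cells and 100% = cells given Gossypol at 36 µM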
LRH-1 inv ag = inverse agonists of human LRH-1 (NR5A2); HEK293T StAR-luciferase reporter, LRH-1 transfected, 24 h; inhibition, % at 3.6 µM; actives 0.13% (n = 360,000); O00482;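 active = inhibition above the mean inhibition of all tested compounds plus 3 SD, cut at about 73% in these data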;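 note: 0% = DMSO wells and 100% = reporter-only cells lacking LRH-1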
COUP-TFII inh = blocks human COUP-TFII nuclear receptor; inhibition, % at 8.6 µM; HEK293T NGFI-A luciferase reporter, luminescence; actives 0.7% (n = 370,000);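 active = inhibition above a per-plate cutoff, mean inhibition of test wells between control levels plus 3 SD, cut at about 38% in these data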;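 note: cells cotransfected with COUP-TFII expression vector driving the NGFI-A reporter; 0% = median of COUP-TF2 test wells and 100% = reporter-only cells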
VP16 Luc counter = VP16 inhibition counter-screen for COUP-TFII; inhibition, % at 8.5 µM; shares compounds with COUP-TFII inh; actives 25% (n = 2,500); HEK293 Gal4-VP16 luciferase reporter, luminescence; AID 687007; in the data active = inhibition above about 13%
COUP-TFII conf = confirmation of human COUP-TFII (NR2F2) inhibitors; shares compounds with COUP-TFII inh; HEK293 NGFI-A luciferase reporter, luminescence; inhibition, % at 8.5 µM; actives 45% (n = 2,500); AID 687008;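 active = mean inhibition over three repeats above a set limit taken from the earlier primary screen, cut at about 38% in these data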;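 note: 100% = cells given the luciferase reporter alone without the COUP-TF2 vector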
* marks the source's active call; other numbers are inactive results; / = no result shown.

SMILES	GalR3 antag	SRC1 inh	NCOA3 inh	SRC2 inh	LRH-1 inv ag	COUP-TFII inh	VP16 Luc counter	COUP-TFII conf
COc1ccc(C2C3=C(CC(C)(C)CC3=O)Nc3cc4c(cc32)OCO4)cc1 (stereo unspecified)	-3	5	-11	-3	13	6	/	/
O=C(Nc1nc2ncccn2c1-c1ccc(F)c(F)c1)C1CC1	/	/	/	3	/	-19	/	/
Cc1cnc(NC(=O)c2ccc3c(c2)OCCO3)s1	-8	8	22	67*	8	46*	-5	20
C[C@@H]1C[C@H]2[C@@H](Cc3ccccc3)C(=O)N3[C@H](c4ccccc4)[C@H](C)C[C@H]3[C@@H](Cc3ccccc3)C(=O)N2[C@@H]1c1ccccc1	/	/	/	2	/	-6	/	/
CCc1ccccc1NC(=O)Nc1cccn(Cc2ccccc2F)c1=O	-5	-17	4	-23	-9	10	/	/
Cc1ccc2c(c1)[nH]c1c(N3CCN(Cc4ccccc4)CC3)ncnc12	9	14	20	3	23	67*	0	40*
COc1ccc(C(=O)CN2C(=O)c3ccccc3S2(=O)=O)cc1	1	58	61	81*	35	91*	52*	77*
COC[C@@H](OC(C)=O)[C@H]1OCc2ccccc2[C@@H]1/C=C/c1ccccc1	/	/	/	12	/	4	/	/
CC(C)(C)c1ccc(-c2cc(-c3ccccc3O)[nH]n2)cc1	-4	28	32	14	15	37*	2	51*
CN(C(=O)c1cccc(NC(=O)Cc2ccc(NC(=O)C3CCCN(C(=O)CCc4ccccc4)C3)cc2)c1)C1CCC1 (stereo unspecified)	-3	1	14	25	17	48*	4	27
OCCNCCOc1ccccc1-c1ccccc1	-9	-27	0	-28	-15	10	/	/
CN(Cc1ccccc1)C(=O)OCc1cn(Cc2ccccc2)nn1	/	/	/	-6	/	-10	/	/
COc1ccc(OCC(O)CNC(=O)c2ccc(Br)cc2)cc1 (stereo unspecified)	-7	-6	0	-9	-13	-7	/	/
CC(C)CSc1nnc(-c2ccco2)n1C	/	/	/	-20	/	-19	/	/
Cn1c(=O)c2[nH]c(CCCCCCCCc3nc4ccccc4[nH]3)nc2n(C)c1=O	-7	23	28	27	15	69*	11	58*
O=C1C(=C(c2ccccc2)N2CCOCC2)Cc2ccccc21	-4	-9	9	-145	14	39*	40*	14
COc1cccc(CCN2CCC(CNS(=O)(=O)c3cc(-c4cc(C)no4)ccc3C)CC2)c1	8	-12	27	24	9	41*	0	26
Oc1ccc(Oc2ccc3c(C(F)(F)F)cc(C(F)(F)F)nc3n2)cc1	-7	-3	23	11	18	49*	-12	37*
Cc1ccc(C(=O)C[n+]2cc(-c3ccc(C)cc3)n3c2CCCCC3)cc1	20*	22	54	17	74*	46*	9	37
O=C(O)c1cccc(CSc2nnc(COc3ccccc3)o2)c1	0	6	-13	45	-9	41*	35*	18
CCN(CC)S(=O)(=O)c1ccc(N2CCN(c3ccccc3OC)CC2)c(N)c1	-7	5	12	18	16	48*	6	22
CC(C)N1C(=O)S/C(=C/c2ccc(Sc3nc4ccccc4[nH]3)o2)C1=O	-3	10	19	14	2	4	/	/
COC(=O)C1=C(C)N(CCCC(=O)O)C(=O)NC1c1ccccc1OS(=O)(=O)c1ccccc1[N+](=O)[O-] (stereo unspecified)	-3	-14	-8	1	-9	6	/	/
C=CCN(CC#Cc1ccccc1)Cc1ccc(OC)cc1	/	/	/	9	/	-13	/	/
C[C@H](O)[C@@H]1C(=O)N2CCc3c([nH]c4c(-c5ccc6c(c5)OCO6)cccc34)[C@@H]2C[C@@H]1N(C)C(=O)c1ccccc1F	/	/	/	4	/	-7	/	/
SMILES	GalR3 antag	SRC1 inh	NCOA3 inh	SRC2 inh	LRH-1 inv ag	COUP-TFII inh	VP16 Luc counter	COUP-TFII conf
C/C(=C\c1ccccc1F)C(=O)c1c(C)cc(C)[nH]c1=O	-10	-13	-3	5	14	15	/	/
Cc1ccc(C(=O)O/N=C(\N)c2ccccn2)cc1	2	-22	-62	57*	-16	57*	-157	-110
CC(=O)N(CCc1ccccc1)c1ccc2c(c1)C1CC2CCN1C(=O)OCc1ccccc1 (stereo unspecified)	-9	5	0	34	-14	38*	-5	7
CC(C)C(=O)NC(c1ccc([N+](=O)[O-])cc1)c1c(O)ccc2ccccc12 (stereo unspecified)	-7	8	9	-15	24	16	/	/
Cc1ccc(OCC(=O)NS(=O)(=O)c2ccccc2)cc1	-3	-4	-13	7	-7	9	/	/
COc1ccc(-c2sc3ccc(N4CCOCC4)cc3c2C#CC2(O)CCCCC2)cc1	-7	-17	-2	-20	-2	-6	/	/
Fc1ccc(-c2nc3c4ccccc4ccn3c2Cc2ccccc2C(F)(F)F)cc1	/	-13	-18	/	-15	/	/	/
CC1CCc2nc(N)c(C#N)c(-c3cccnc3)c2C1 (stereo unspecified)	0	72*	63*	39	41	52*	14*	24
Cc1nc2cc(N3CCN(C)CC3)c(NC(=O)Cc3ccccc3)cc2c(=O)n1Cc1ccccc1	6	29	45	46	21	49*	-1	15
CCOc1ccc(OCc2ccc(C(=O)NN=Cc3ccc[nH]3)cc2)cc1	56*	-5	53	-28	86*	73*	-4	71*
CC1(C)CC(N2CCN(Cc3ccccc3)CC2)=CC(=[N+]2CCCCC2)C1	-3	37	44	29	57	53*	5	36
C[C@H](O)[C@@H]1CN2CCc3c([nH]c4cccc(-c5ccccc5)c34)[C@@H]2C[C@@H]1N(C)C(=O)Nc1ccccc1	/	/	/	3	/	-17	/	/
CC(C)(C)c1ccc(C(=O)NCCOc2ccccc2F)cc1	-10	38	33	40	29	53*	-23	46*
Nc1ccc2c(c1)OC1(CCCC1)O2	-3	50	55	66*	26	65*	-10	11
COc1ccc(-c2cc(C)no2)cc1S(=O)(=O)NCCCN1CCCCCC1	1	5	-23	14	3	15	/	/
CC1CCN(S(=O)(=O)c2cc(C(=O)N3CCN(c4ccccc4)CC3)ccc2Br)CC1	-6	9	0	4	2	47*	9	45*

Screening results from PubChem.
